The values below come from PubChem BioAssay AID2284156 (EPA ToxCast).

Calls of active or inactive are those of the source. The calls were made as follows: active = hit-call score of the fitted dose curve at least 0.9, where 1 is the maximum; inactive = score below 0.9.

In the experiment the target is Muscarinic acetylcholine receptor M5 (Homo sapiens) (UniProt P08912). As to the kind of experiment: ERF_FR_GPCR_hCHRM5: Eurofins (ERF) G Protein-Coupled Receptor (GPCR) Radioligand Binding LeadHunter Assay for human Muscarinic Acetylcholine Receptor M5 Antagonism, conducted at France lab site. As for the experimental part: ERF_FR_GPCR_hCHRM5 is a biochemical, single-readout assay that uses extracted gene-proteins in a cell-free assay. Measurements were taken 1 hour after chemical dosing in a 96-well plate. See M5 Human Acetylcholine (Muscarinic) GPCR Binding (Antagonist Radioligand) Assay, Cerep.ERF_FR_GPCR_hCHRM5 is an assay component calculated from the ERF_FR_GPCR_hCHRM5 assay. It is designed to measure radioligand binding using a type of binding reporter as detected by scintillation counting with radiometry technology.Data from the assay component ERF_FR_GPCR_hCHRM5 was analyzed at the assay endpoint, ERF_FR_GPCR_hCHRM5, in the positive analysis fitting direction relative to DMSO as the negative control and baseline of activity. Using a type of binding reporter, loss-of-signal activity can be used to understand changes in binding as they relate to gene CHRM5. To generalize the intended target to other relatable targets, this assay endpoint is annotated to the gpcr intended target family, where the subfamily is acetylcholine (Muscarinic).
Sequence of Muscarinic acetylcholine receptor M5 (Homo sapiens) (P08912 whole entry, looked up): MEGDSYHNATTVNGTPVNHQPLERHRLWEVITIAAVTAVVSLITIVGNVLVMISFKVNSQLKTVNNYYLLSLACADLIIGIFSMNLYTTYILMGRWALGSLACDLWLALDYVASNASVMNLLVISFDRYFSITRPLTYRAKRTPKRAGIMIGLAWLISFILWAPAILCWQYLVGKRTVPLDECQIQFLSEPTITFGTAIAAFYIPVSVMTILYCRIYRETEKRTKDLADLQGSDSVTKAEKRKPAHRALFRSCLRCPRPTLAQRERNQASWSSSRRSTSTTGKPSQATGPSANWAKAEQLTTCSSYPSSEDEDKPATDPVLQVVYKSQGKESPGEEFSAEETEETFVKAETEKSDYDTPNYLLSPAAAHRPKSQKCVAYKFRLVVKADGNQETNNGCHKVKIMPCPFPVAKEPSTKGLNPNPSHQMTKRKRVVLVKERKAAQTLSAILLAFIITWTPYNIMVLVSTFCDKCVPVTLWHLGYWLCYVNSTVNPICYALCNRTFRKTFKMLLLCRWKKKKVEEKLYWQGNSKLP
Human cells are incubated for 60 minutes at room temprature with [3H]4-DAMP ligand (0.3 nM) and 4-Damp methiodide as control inhibitor.Test Sample Requirements: Minimum for 1) Screen: 60 ul of 10 mM stock -OR- 1 mg (pre-weighed) for 10 uM final testing. 2) Dose Response: 90 ul of 10 mM stock -OR- 1 mg (pre-weighed) for a top concentration at 10 uM.
As to `O=C(/C=C/c1ccc(O)cc1)CC(=O)/C=C/c1ccc(O)cc1`, the outcome was inactive.
